In all, about 410,000 compounds went through this assay and about 6,400 (1.6%) were called active. About 20% were inconclusive and are not listed. Calls come from the whole dose curve; as a rule, active = well fitted inhibition curve with a large enough effect; inconclusive = small, poorly fitted or top-dose-only effect; inactive = no such curve, though single readings can be large or run the other way. This excerpt belongs to a sample that is enriched for actives.
Each compound was assayed against Glucagon-like peptide 1 receptor (Homo sapiens) (UniProt P43220) (assay: qHTS of GLP-1 Receptor Inverse Agonists (Inhibition Mode)). Settings: HEK293 GLP-1R CRE-luciferase, luminescence, 24 h, GLP-1R form is constitutively active; series mostly up to 38.3 µM; activity change, negative = inhibition: at the top concentration.
Glucagon-like peptide 1 receptor (Homo sapiens), sequence (P43220 whole entry, looked up): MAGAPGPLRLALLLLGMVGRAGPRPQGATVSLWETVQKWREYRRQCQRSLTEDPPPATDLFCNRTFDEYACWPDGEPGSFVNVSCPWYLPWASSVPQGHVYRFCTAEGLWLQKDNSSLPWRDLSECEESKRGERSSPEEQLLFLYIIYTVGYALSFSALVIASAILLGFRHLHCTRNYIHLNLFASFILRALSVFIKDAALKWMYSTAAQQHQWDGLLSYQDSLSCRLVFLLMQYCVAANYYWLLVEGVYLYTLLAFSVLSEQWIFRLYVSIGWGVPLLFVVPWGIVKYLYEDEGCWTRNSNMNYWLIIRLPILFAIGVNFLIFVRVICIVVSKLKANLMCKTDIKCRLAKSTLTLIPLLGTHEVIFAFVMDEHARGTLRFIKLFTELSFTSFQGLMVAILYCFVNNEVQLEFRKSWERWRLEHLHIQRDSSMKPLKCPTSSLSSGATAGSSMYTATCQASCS
Method in brief: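 qHTS in 1536-well format: reporter HEK293 cells expressing constitutive GLP-1R activity in DMEM + 10% Nu serum, 24 hr with compounds at 37 deg C, luminescence read after 12 min with detection reagent.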
% is set by controls: 0 for no effect and ±100 for the full control effect; potency is the fitted concentration of half-maximal effect.
Note: nearly all actives have a fitted effect of over 55% in size.

Activity change, negative = inhibition, inactive:
Fc1ccccc1COc1cccc2cccnc12 -24%
O=C(O)c1ccccc1Cc1ccc(F)c2ccccc12 -24.8%
O=C(c1ccco1)N1CCN(Cc2cccc(C(F)(F)F)c2)CC1 -16.9%
Cc1cccc(C)c1NC(=O)CN1CCN(c2ccc(F)cc2)CC1 2.26%
CC(=O)Nc1ccc(C=CC(=O)c2ccc([N+](=O)[O-])cc2)cc1 -3.33%
O=C(N=C1SC2CS(=O)(=O)CC2N1Cc1ccccc1)c1ccccc1 (stereo not drawn) 0.0638%
c1ccc(CCc2nc(-c3ccncc3)no2)cc1 2.26%
Cc1ccc(-c2ccc(C3=CC(=O)CC(C)(C)C3=O)cc2)cc1 4.58%
CCN(CC)CCNC(=O)c1ccc(NC(=O)c2c(F)cccc2Cl)cc1 -15.9%
Cc1cccc(N(CC(=O)N2CCCC2)S(C)(=O)=O)c1C 6.73%
Cc1cccc(N2CCN(Cc3nc(C4CC4)no3)CC2)n1 -5.11%
OC(COc1ccc(Br)cc1)CN1CCCC1 (stereo not drawn) -28.2%
CC(C)c1cc(C(=O)N(C)C2CCCN(Cc3ccccc3F)C2)n(C)n1 (stereo not drawn) -8.11%
C=CC[C@@H](CC(=O)N[C@@H](CO)Cc1ccccc1)C(=O)N[C@H](COC(=O)[C@H](CC=C)CC(=O)OC(C)(C)C)Cc1ccccc1 18.1%
CCCCN1CC(N2CCN(Cc3cccc(C)c3)CC2)CS1(=O)=O (stereo not drawn) -22.9%
COc1ccc(C(=O)ON=C2c3ccccc3-c3ccccc32)cc1OC 21.9%
Nc1ncnc2c1ncn2[C@@H]1O[C@H](C(=O)NCC(F)(F)F)[C@@H](O)[C@H]1O 25.4%
COCC(=O)N1CCCC(C(=O)c2ccc(C(F)(F)F)cc2)C1 (stereo not drawn) 4.28%
COCCn1c(SCC(=O)Nc2ccc(F)cc2F)nc2c(c1=O)SCC2 14.7%
CCCNC(=O)C1(C)CCN(C(=O)c2ccccc2OC(F)(F)F)C1 (stereo not drawn) -9.35%
COc1ccc(C(=O)Nc2sc(C)c(C)c2CN2CCOCC2)cc1 6.13%
COc1cccc(CC(=O)Nc2ccc(-c3csc(C)n3)cc2)c1 -12.6%
NC(=S)N/N=C/c1coc2cc(Cl)ccc2c1=O 8.08%
Cc1cccc(NS(=O)(=O)c2ccc(C)c(C(N)=O)c2)c1 8.25%
NNC(=O)c1ccc(Cl)cc1Cl 5.99%
Cc1ccc(S(=O)(=O)CC(=O)NC(C)c2ccccc2)cc1 (stereo not drawn) -15.5%
COc1cccc(CN2CCC(C(=O)NC(c3ccc4c(c3)OCO4)c3ccccn3)CC2)c1 (stereo not drawn) -6.91%
O=C(c1ccc(-c2ccccc2)cc1)C1CCCN(C(=O)c2cncs2)C1 (stereo not drawn) -53%
CCCCNC(=O)C(=O)c1ccccc1NC(C)=O 16%
c1ccc2c(c1)nnn2-c1ccncc1 6.01%
COc1ccc(NC(=O)c2cc(-c3ccc(C)o3)nc3ccccc23)cc1 -24.4%
COc1ccccc1NC(=S)NC(=O)C(C)C 0%
Cc1cccc(NC(=O)c2cccc(S(=O)(=O)N3CCCC3)c2)n1 -2.27%
CNS(=O)(=O)c1cccc(C(=O)NCC2CCCCC2)c1 14%
O=C(NCc1ccncc1)NC12CC3CC(CC(C3)C1)C2 -8.91%
Cc1ccc(C)c(C(O)c2ncc(-c3cccc4ccccc34)[nH]2)c1 (stereo not drawn) -13.6%
COC(=O)N/N=C/c1c[n+]([O-])c2ccccc2[n+]1[O-] 8.56%
COc1ccc(-c2cc(NC=O)c3ncc(-c4ccccc4)n3c2)cc1OC -18.1%
CN(C)CCCn1c(SCCN2C(=O)c3ccccc3C2=O)nc2ccccc2c1=O 0.122%
Cc1cc(Cl)ccc1OCCCC(=O)NCc1ccncc1 8.81%
CC(=O)Nc1c(-c2ccc(C)cc2)nc2ccc(Cl)cn12 28.1%
CCOC(=O)c1[nH]ncc1CN1CCCC(C(=O)c2ccc(OC)cc2C)C1 (stereo not drawn) -2.62%
COC(=O)C[C@@H]1C=C[C@@H](NC(=O)c2cccnc2)[C@@H](CO)O1 -5.33%
COc1ccc(C(CNC(=O)COc2ccc([N+](=O)[O-])cc2)N2CCCCC2)cc1 (stereo not drawn) -38.2%
COc1ccc(/C=C/C(=O)Nc2ccc(C34CC5CC(CC(O)(C5)C3)C4)cc2)cc1OC -5.2%
CC(C)Nc1ncnc2c1ncn2[C@H]1CN(Cc2ccncc2)C[C@@H](CO)O1 29.6%
COc1cc(C=C(OC(C)=O)c2ccc3c(c2)OCO3)cc(OC)c1OC 15.3%
COc1ccc([C@H]2CC(=O)C[C@@H](CCn3cc(CC4CCCC4)nn3)O2)cc1 21.5%
Nc1nc(CSc2nnnn2-c2ccccc2)nc(Nc2ccccc2)n1 25.2%
O=C(NC1CCCC1)C1c2ccccc2OCC(=O)N1Cc1ccccc1 (stereo not drawn) 1.36%
CN1c2ccc([N+](=O)[O-])cc2C(C)(C)C12C=Cc1cc(C(=O)O)ccc1O2 (stereo not drawn) 0.491%
O=C(Nc1nnc(-c2ccc(F)cc2)s1)c1c(F)cccc1Cl -21.4%
COc1ccc(CNC(=O)[C@H](Cc2c[nH]c3ccccc23)NC(C)=O)cc1OC 11%
Cc1nc2ccccc2nc1N/N=C/c1ccc(O)cc1O -9.04%
Nc1nonc1-n1nnc(C(=O)N/N=C/C2CCCCC2)c1-c1ccccc1 22.9%
Cn1c(S(=O)(=O)O)nc2ccccc21 10.8%
O=C(C[C@H]1CC[C@@H](NC(=O)c2ccncc2)[C@@H](CO)O1)NCC1CC1 19.3%
Cc1cc(C)c(S(=O)(=O)NN=C2c3ccccc3[C@H]3Cc4csc[n+]4[C@@H]23)c(C)c1 18.1%
CSc1ccc(CNC(=O)C2(C)CCCN2C)cc1 (stereo not drawn) 9.89%
O=C(COC(=O)c1cccc(Cl)c1Cl)NC1CCCCCC1 -2.12%
COc1ncnc2c1ncn2CCCNCCN1CCOCC1 6.67%
C=CCn1c2c(c3ccccc31)CCC2 -1.11%
COc1ccc(CN2C[C@H]3CON(C)[C@H]3C[C@H]2c2ccc(-c3cccc(F)c3)cc2)cc1 11.3%
CC1Cc2[nH][nH]c(=O)c2C(C2CC2)O1 (stereo not drawn) 5.46%
COc1cc(C=O)c(Br)cc1OCC(=O)NCc1ccccc1 -19.7%
CCN(CC)CCN(C)C(c1ccnc2ccccc12)c1nnnn1-c1ccc2c(c1)OCCO2 (stereo not drawn) 6.96%
Cc1ccc(N(Cc2ccc(C(=O)Nc3ccccc3C(=O)NCc3ccco3)cc2)S(C)(=O)=O)cc1C -2.72%
Cc1nc(SCc2ccc(F)cc2)c([N+](=O)[O-])[nH]1 11.3%
COc1ccc(C(CNC(=O)COc2ccccc2OC)N2CCCCC2)cc1 (stereo not drawn) -9.18%
O=C(C=CC(=O)Nc1ccc(F)cc1F)Nc1ccc(F)cc1F 16.9%
O=C(Cc1ccc([N+](=O)[O-])cc1)NCCS(=O)(=O)N1CCN(c2ccccc2)CC1 -2.98%
CC1(C)CC(=O)C=C(c2ccc(COC(=O)c3cc(F)cc(F)c3)cc2)C1=O -15.2%
CC[C@@H]1CC2=C(C(=O)OC(C)(C)O2)[C@@H](CC)O1 26.8%
COc1ccccc1OCC(O)CN1CCOCC1 (stereo not drawn) 4.18%
O=S(=O)(Cc1ccccc1)c1nc2ccccc2n1Cc1ccccn1 0.0124% [at 7.66 µM]
CCCN1CCc2nc(N3CCN(C)CC3)ncc2C1 -13.3%
COc1cccc(/C=C2\SC(=S)N(CCCC(=O)N3CCOCC3)C2=O)c1 -18.9%
Cc1nc2ccccc2c(=O)n1NC(=O)c1ccccc1 -2.48%
CN1OC[C@@H]2CN(C(=O)c3cccnc3)[C@H](c3ccc(N4CCCCC4)cc3)C[C@@H]21 22.9%
COc1ccc(C(=O)OCC(=O)N2CC(=O)Nc3ccccc32)cc1Br 17.7%
COCCNc1nc(NCc2ccc(NC(C)=O)cc2)c2sccc2n1 -0.0128%
CCN1C[C@@H]2[C@@H]3C(=O)N(Cc4ccccc4)C(=O)[C@@H]3[C@](C)(C1=O)N2C(=O)c1ccc(C(C)(C)C)cc1 1.29%

Potency, active:
COc1ccc(C(=O)O/N=C(\N)Cc2ccc(Cl)cc2Cl)cc1OC 8.91 µM
COC(=O)c1sccc1S(=O)(=O)N(CC(=O)Nc1ccc(C)c(F)c1)c1ccc(C)c(C)c1 8.91 µM
O=C(CSCc1ccc(Cl)cc1)N1CCN(Cc2ccc3c(c2)OCO3)CC1 10 µM
Cc1ccc(-c2nn(-c3ccccc3)cc2/C=C/C(=O)Nc2cccc(S(N)(=O)=O)c2)cc1 5.01 µM
CCN1C(=O)[C@H]2[C@@H](c3ccc(C(F)(F)F)cc3)N[C@]3(CCCN(Cc4ccc(Br)cc4)C3=O)[C@H]2C1=O 12.6 µM
CSc1nsc(SC)c1NC(=O)OC1CCCCC1 7.08 µM
Cc1ccccc1OCC(=O)Nc1ccc(N2CCN(C(=O)C(C)C)CC2)c(Cl)c1 3.98 µM
c1ccc(C[C@H]2CNCCN2CCC23CC4CC(CC(C4)C2)C3)cc1 10 µM
CCN(CC)P(=O)(Nc1ccc(SC(F)F)cc1)c1ccc(N(C)C)cc1NC(=O)c1ccco1 (stereo not drawn) 2.51 µM
CCCN(CC(=O)Nc1ccccc1C)C(=O)c1ccc2[nH]c3c(c2c1)CC(C)CC3 (stereo not drawn) 5.62 µM
O=C(CN1CCN(Cc2ccccc2)CC1)NC(c1ccccc1)c1ccccc1 10 µM
C#CC(C)(CC)NC(=O)Cn1nnc(-c2ccc(OCc3c(F)cccc3Cl)cc2)n1 (stereo not drawn) 3.16 µM
COc1ccc(C2OC(CCc3ccccc3)Cc3[nH]c(=S)[nH]c(=O)c32)cc1 (stereo not drawn) 10 µM
Cc1onc(-c2ccccc2Cl)c1C(=O)NCCn1ccc2ccccc21 6.31 µM
CCC1=Nc2cc(C(=O)NCCN3CCCC3)ccc2Sc2ccc(C)cc21 3.55 µM
OC(COc1ccc2c(c1)CCC2)CN1CCN(c2cccc(Cl)c2)CC1 (stereo not drawn) 10 µM
CCC(c1nc2ccccc2[nH]1)n1c(=O)c(-c2cccs2)nc2ccccc21 (stereo not drawn) 10 µM
COc1cccc(C2c3[nH]c4ccccc4c3CCN2Cc2cccc(C)n2)c1 (stereo not drawn) 11.2 µM
CC(C)N(C(=O)[C@H]1C[C@H](CC(=O)NC(C)(C)C)C(=O)N2CCc3c([nH]c4ccc(Cl)cc34)[C@]12C)C(C)C 11.2 µM
C=CCOC(=O)N1CCC2CC1c1cc(-c3ccc(OC)cc3)ccc12 (stereo not drawn) 10 µM
CCOC(=O)/C(=N\Nc1cc(Cl)ccc1Cl)N1CCN(C)CC1 10 µM
